From PubChem BioAssay (NCATS) come the findings set out here.

Results filed as inconclusive are left out. Active and inactive are the calls of the source. The call rests on the fitted dose curve; in most records, active means well fitted curve in the direction sought with a large enough effect; inconclusive means small, poorly fitted or top-dose-only effect, or another doubt; inactive means no such curve, though single readings can be large; an effect the other way counts as inactive or inconclusive.

Assay [1] can be described thus: Quantitative High-Throughput drug screen in 47 multiple myeloma cell lines against the NCATS MIPE library collection: KHM11_PLB cell viability assay (AID 1918962). Further: nearly all actives have a fitted effect of over 35% in size. As to conditions: KHM11 myeloma cell viability, CellTiter-Glo ATP luminescence, 48 h; series mostly up to 45.8 µM. The procedure, abridged: (§1)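 Myeloma cells (500 per well) were exposed to MIPE 4.0 compounds by pin transfer and incubated 48 hours at 37C, 5% CO2. Viability was read as ATP by CellTiter-Glo luminescence, normalised to DMSO (100%) and media-only (0%) wells.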
Background: ATP-based viability assays read luminescence as a measure of living cells.

Assay [2] can be described thus: Quantitative High-Throughput drug screen in 47 multiple myeloma cell lines against the NCATS MIPE library collection: JIM1_ECACC cell viability assay (AID 1918964). As to conditions: JIM1 myeloma viability, CellTiter-Glo ATP luminescence, 48 h; series mostly up to 45.8 µM. The gist of the method:
(§2)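 Viability readout: CellTiter-Glo luminescence following 5 min room-temperature incubation with reagent. Prior exposure: 48 h, 37C, humidified 5% CO2, 500 cells per well.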

A short description of assay [3]: Quantitative High-Throughput drug screen in 47 multiple myeloma cell lines against the NCATS MIPE library collection: INA6_PLB cell viability assay (AID 1918965; further: nearly all actives have a fitted effect of over 55% in size). The conditions noted are these: INA6 myeloma viability, CellTiter-Glo ATP luminescence, 48 h; series mostly up to 45.8 µM. The gist of the method: (§3)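 CellTiter-Glo ATP luminescence gave viability after 48 h compound treatment at 37C of 500 multiple myeloma cells per well. Normalisation used DMSO-only wells as 100% and media-only wells as 0% viability; primary qHTS of approved and investigational drugs.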

A short description of assay [4]: Quantitative High-Throughput drug screen in 47 multiple myeloma cell lines against the NCATS MIPE library collection: H1112_PLB cell viability assay (AID 1918967; further: nearly all actives have a fitted effect of over 30% in size). As to conditions: H1112 myeloma cells viability, ATP luminescence, 48 h; series mostly up to 45.8 µM. The gist of the method: as §2
A short description of assay [5]: Quantitative High-Throughput drug screen in 47 multiple myeloma cell lines against the NCATS MIPE library collection: Karpas25_ECACC cell viability assay (AID 1918968; further: nearly all actives have a fitted effect of over 35% in size). The conditions noted are these: Karpas25 myeloma viability, CellTiter-Glo ATP, 48 h; series mostly up to 45.8 µM. The gist of the method: as §2
Assay [6] is described as follows: Quantitative High-Throughput drug screen in 47 multiple myeloma cell lines against the NCATS MIPE library collection: JJN3_DSMZ cell viability assay (AID 1918966; further: nearly all actives have a fitted effect of over 50% in size). As to conditions: JJN3 myeloma cells viability, CellTiter-Glo ATP, 48 h; series mostly up to 45.8 µM. The gist of the method: as §2
Assay [7] can be described thus: Quantitative High-Throughput drug screen in 47 multiple myeloma cell lines against the NCATS MIPE library collection: KMM1_JCRB cell viability assay (AID 1918960). Further: nearly all actives have a fitted effect of over 30% in size. The conditions noted are these: KMM1 myeloma viability, CellTiter-Glo ATP luminescence, 48 h; series mostly up to 45.8 µM. The gist of the method: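 500 cells/well; MIPE 4.0 library pinned in; 48 h, 37 °C, 5% CO2; CellTiter-Glo ATP luminescence. Controls: DMSO = 100% viability, medium only = 0%.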

The nature of assay [8]: Quantitative High-Throughput drug screen in 47 multiple myeloma cell lines against the NCATS MIPE library collection: JIM3_ECACC cell viability assay (AID 1918963; further: nearly all actives have a fitted effect of over 35% in size). The conditions noted are these: JIM3 myeloma viability, CellTiter-Glo ATP, 48 h; series mostly up to 45.8 µM. The gist of the method: as §1
Assay [9] in a line: Quantitative High-Throughput drug screen in 47 multiple myeloma cell lines against the NCATS MIPE library collection: Karpas417_ECACC cell viability assay (AID 1918961). As to conditions: Karpas417 myeloma viability, CellTiter-Glo ATP luminescence, 48 h; viability (% of DMSO): at 45.8 µM (top of the series). The gist of the method:
as §3
Potency means the concentration at half of the fitted maximal effect.

`CC(=O)OCC(CCn1cnc2cnc(N)nc21)COC(C)=O`: the Potency entry in assay [1], in assay [2], in assay [3], in [4] and in assay [5] was “inactive” throughout.

Turning to `Cc1ccc(C(=O)Nc2ccc(S(=O)(=O)O)c3cc(S(=O)(=O)O)cc(S(=O)(=O)O)c23)cc1NC(=O)c1cccc(NC(=O)Nc2cccc(C(=O)Nc3cc(C(=O)Nc4ccc(S(=O)(=O)O)c5cc(S(=O)(=O)O)cc(S(=O)(=O)O)c45)ccc3C)c2)c1`, the Potency result in [1], in assay [2], in assay [6] and in assay [5] was “inactive” throughout. Also, the Potency in [3] was 4.69 µM (active).

Take `Nc1nnc(-c2cccc(Cl)c2Cl)c(N)n1`: in assay [2], the Potency result was “inactive”. Also, the Potency in assay [5] is 20.9 µM (active).

For the compound `O=c1[nH]cc(F)c(=O)[nH]1`, the figures for the Potency in assay [7] and in assay [3] were 10.5 µM (active) and 5.26 µM (active), respectively. Also, the Potency result in [4] was “inactive”.

In the case of `CC(COc1ccccc1)N(CCCl)Cc1ccccc1` (stereo not given), the Potency result in assay [7], in assay [3], in [6] and in assay [5] was “inactive” throughout.

As to `OCCN(CCO)c1nc(N2CCCCC2)c2nc(N(CCO)CCO)nc(N3CCCCC3)c2n1`, the Potency in assay [2] is 23.5 µM (active); in [6] it was 23.5 µM (active); in [5], 26.4 µM (active).

Take `Clc1ccc2nsnc2c1NC1=NCCN1`: the Potency entry in [7], in assay [8], in [3], in [4] and in assay [5] was “inactive” throughout.

With `CCOC(=O)c1ncn2c1CN(C)C(=O)c1cc(F)ccc1-2`, the Potency entry in [7], in assay [2], in [3], in assay [4] and in assay [5] was “inactive” in each case.

For `Cn1ccc2cc3c(cc21)CCN3C(=O)Nc1cccnc1`, the results for the Potency in assay [3], in assay [4] and in assay [5] were 14.8 µM (active), 20.9 µM (active) and 20.9 µM (active), respectively.

For `CCOC(=O)Nc1ccc(NCc2ccc(F)cc2)nc1N`, the Potency entry in assay [9], in assay [4] and in assay [5] was “inactive” each time. Besides, the Potency in assay [3] is 14.8 µM (active).

Regarding `Clc1ccc(C(c2ccccc2Cl)C(Cl)Cl)cc1` (stereo not given), in [4], the Potency entry was “inactive”.

In the case of `Clc1ccccc1C(c1ccccc1)(c1ccccc1)n1ccnc1`, the Potency in [9] was 0.0093 µM (active); in [2] it was 0.0743 µM (active); in [3] it was 16.6 µM (active); in assay [4], 14.8 µM (active); in assay [5] it was 18.7 µM (active). Besides, the Potency result in assay [1] was “inactive”.

For `CN1CCN(C2=Nc3cc(Cl)ccc3Nc3ccccc32)CC1`, the figures for the Potency in assay [7] and in assay [5] were 16.6 µM (active) and 26.4 µM (active), respectively. For the same compound, in assay [2], the Potency result is “inactive”.

With `Fc1ccc([C@@H]2CCNC[C@H]2COc2ccc3c(c2)OCO3)cc1`, the Potency entry in assay [8] and in assay [5] was “inactive” in each case. In addition, the Potency in assay [4] was 10.5 µM (active).

In the case of `O=c1c(O)c(-c2ccc(O)c(O)c2)oc2cc(O)cc(O)c12`, the Potency in [9] is 0.0166 µM (active); in [3], 11.8 µM (active); in assay [4], 20.9 µM (active); in assay [5] it was 16.6 µM (active).

In the case of `C[C@H]1c2cccc(O)c2C(O)=C2C(=O)[C@]3(O)C(O)=C(C(N)=O)C(=O)[C@@H](N(C)C)[C@@H]3[C@@H](O)[C@@H]21`, the Potency is 37.2 µM (active) in assay [3] and 16.6 µM (active) in [5].

Take `COc1cc2nc(N3CCN(C(=O)C4COc5ccccc5O4)CC3)nc(N)c2cc1OC` (stereo not given): the Potency in [7] was 5.9 µM (active); in [3], 20.9 µM (active); in [4], 18.7 µM (active); in [5], 20.9 µM (active).

Take `CC1COc2c(N3CCN(C)CC3)c(F)cc3c(=O)c(C(=O)O)cn1c23` (stereo not given): the Potency entry in assay [1], in [2], in assay [6], in assay [4] and in [5] was “inactive” each time.

As to `CN(C)C(=N)N=C(N)N`, the Potency entry in assay [7], in assay [3], in assay [4] and in assay [5] was “inactive” throughout.

In the case of `NC12CC3CC(CC(C3)C1)C2`, the results for the Potency in assay [3] and in [5] were 26.4 µM (active) and 0.118 µM (active), respectively. Moreover, the Potency result in assay [6] is “inactive”.

Turning to `OCCN1CCN(CCCN2c3ccccc3Sc3ccc(C(F)(F)F)cc32)CC1`, the Potency is 20.9 µM (active) in [7]; 16.6 µM (active) in assay [2]; 16.6 µM (active) in assay [3]; 23.5 µM (active) in [4]; 2.96 µM (active) in assay [5].

`Clc1ccc2c(c1)C(N1CCNCC1)=Nc1ccccc1O2`: the Potency result in assay [7] and in assay [2] was “inactive” each time. The Potency in [5] is 14.8 µM (active).

On to `CN(Cc1cnc2nc(N)nc(N)c2n1)c1ccc(C(=O)N[C@@H](CCC(=O)O)C(=O)O)cc1`, for which the Potency is 0.0264 µM (active) in assay [2]; 0.0372 µM (active) in assay [3]; 0.0469 µM (active) in [6]; 0.0662 µM (active) in assay [4]; 1.18 µM (active) in [5].

As to `CC(C)Cc1ccc(C(C)C(=O)O)cc1` (stereo not given), the Potency result in [7] and in assay [4] was “inactive” each time. Further, the Potency in assay [3] was 1.62 µM (active).

Turning to `CN1CCC(=C2c3ccccc3C=Cc3ccccc32)CC1`, the Potency entry in assay [9] was “inactive”. For the same compound, the Potency in [3] is 11.8 µM (active); in assay [4], 11.8 µM (active); in [5], 7.43 µM (active).

In the case of `CCC1(c2ccccc2)C(=O)NCNC1=O`, the Potency in assay [1] was 5.26 µM (active); in assay [3], 3.32 µM (active); in assay [4], 2.96 µM (active); in assay [5], 1.66 µM (active).

For the compound `CN1CCN2c3ccccc3Cc3ccccc3C2C1` (stereo not given), the Potency in [4] and in [5] was 23.5 µM (active) each time.

In the case of `CN1CCC(=C2c3ccccc3CC(=O)c3sccc32)CC1`, the Potency entry in assay [9] is “inactive”. For the same compound, the Potency in assay [3] was 8.33 µM (active); in [4] it was 6.62 µM (active); in assay [5], 7.43 µM (active).

In the case of `CCCNCC(O)COc1ccccc1C(=O)CCc1ccccc1` (stereo not given), the Potency result in [6] and in [4] was “inactive” in each case. The Potency in [5] was 16.6 µM (active).

For `NCCCCCC(=O)O`, the Potency entry in [7], in assay [2], in assay [4] and in assay [5] was “inactive” throughout. Besides, in [6], the Potency is 0.0187 µM (active).

Consider `COc1ccccc1OCCNCC(O)COc1cccc2[nH]c3ccccc3c12` (stereo not given), for which the Potency entry in [1] and in assay [5] was “inactive” throughout. For the same compound, the Potency in assay [4] was 16.6 µM (active).

On to `NC(CO)C(=O)NNCc1ccc(O)c(O)c1O` (stereo not given), for which the Potency entry in assay [1], in assay [8], in assay [3], in [4] and in assay [5] was “inactive” throughout. The Potency in [6] is 11.8 µM (active).

As for `CN(C)CCOC(c1ccccc1)c1ccccc1`, in assay [7], the Potency result is “inactive”. In addition, the Potency in [8] was 23.5 µM (active); in [3], 10.5 µM (active); in assay [5] it was 9.35 µM (active).
